# The campaign covered roughly 340,000 compounds. About 3,400 (1%) were called active. Many of the other results were omitted from the sample, so actives are more common in it than they were. Unmarked numbers belong to inactive results.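 Rule for the calls: active = inhibition above the mean over all tested compounds plus 3 SD (cut at about 4.2% in these data); inactive = the rest.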
# Biological target: Nuclear receptor subfamily 0 group B member 1 (Homo sapiens) (UniProt P51843)
# Assay: relief of DAX1 transcriptional repression – cell-based, HEK293, Gal4-DAX1, luciferase luminescence, primary screen (AID 504766);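 note: 0% = DAX1-transfected cells with DMSO and 100% = empty-vector control cells with DMSO; inhibition shows as a rise in luminescence from relieved DAX1 repression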
# Details: HEK293 Gal4-DAX1 luciferase reporter, at 6.75 µM, active compounds read high
# Nuclear receptor subfamily 0 group B member 1 (Homo sapiens), sequence (P51843 207-470 limits assumed): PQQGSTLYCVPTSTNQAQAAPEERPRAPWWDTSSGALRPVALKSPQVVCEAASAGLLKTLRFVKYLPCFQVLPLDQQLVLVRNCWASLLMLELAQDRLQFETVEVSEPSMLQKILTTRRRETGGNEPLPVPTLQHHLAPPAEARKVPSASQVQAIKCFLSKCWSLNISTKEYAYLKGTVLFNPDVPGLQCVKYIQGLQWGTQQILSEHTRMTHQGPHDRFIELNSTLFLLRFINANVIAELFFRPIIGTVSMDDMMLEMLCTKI
row,SMILES,inhibition
1,CN1CCN(/N=C/c2ccc(-c3ccc([N+](=O)[O-])cc3)o2)CC1,4.57% (active)
2,NC(=O)C1(Nc2ccc(-c3ccccc3)cc2)CCCC1,0.6%
3,COc1ccc(C(=O)Nc2nncs2)c(OC)c1,5.95% (active)
4,COc1ccccc1OCCNC(=O)CCNC(=O)c1ccccc1Cl,0.98%
5,CCN(C(=O)Nc1cccc2ccccc12)c1ccccc1,0.32%
6,C[C@@H]1CN([C@H](C)CO)C(=O)CCCn2cc(nn2)CO[C@H]1CN(C)S(=O)(=O)c1ccc(Oc2ccccc2)nc1,0.73%
7,N#C/C=C1\Sc2ccccc2C(=O)N1CC(=O)N1CCN(S(=O)(=O)c2ccccc2)CC1,4.84% (active)
8,CCOC(=O)/C(C#N)=C\c1c(C)cc(C)c(COC(C)=O)c1C,5.6% (active)
9,CC1(C)COC(c2cccn2Cc2ccccc2Cl)=N1,5.28% (active)
10,O=C(C[C@H]1C[C@@H]2c3cc(NC(=O)C4CCC4)ccc3O[C@@H]2[C@H](CO)O1)NC1CCCCC1,1.37%
11,CCOC(=O)C1CCN(C(=O)c2ccc3c(=O)n4nc(Nc5ccccc5CC)sc4nc3c2)CC1,-2.28%
12,N#CCSc1ccccc1NC(=O)CN1C(=O)NC(CCc2ccccc2)C1=O (configuration not stated),2.57%
13,CN(Cc1ccccc1)C(=O)c1ccc(COc2ccccc2)cc1,0.19%
14,COc1cc2[nH]c(=S)n(Cc3ccc(F)cc3)c(=O)c2cc1OC,-0.72%
15,CCOC(OCC)c1ccc(/C=C\c2nccc(N)n2)cc1,4.34% (active)
16,COc1cc(C(=O)OCCCN2CCOCC2)cc(OC)c1OC,0.71%
17,O=C1OCCC1=COCCCCOC=C1CCOC1=O,-0.66%
18,O=C(COC(=O)c1ccc(S(=O)(=O)Nc2ccccc2)cc1)NCC1CCCO1 (configuration not stated),-0.38%
19,Oc1ccccc1-c1cc(-c2ccc(Cl)cc2)n[nH]1,3.28%
20,COc1cccc(OC)c1C(=O)N1CCN(Cc2ccccc2F)CC1,2.65%
21,CC(C)C1CCN(C(=O)C2CCC(=O)N(C3CCCCCC3)C2)CC1 (configuration not stated),1.56%
22,COc1ccccc1CCNC(=O)c1cnccn1,0.75%
23,CCCSc1nc(NCc2ccco2)c2c3c(sc2n1)COC(C)(CC)C3 (configuration not stated),1.15%

row,SMILES,inhibition
1,CC(=O)OCC(COC(C)=O)OC(C)=O,-0.24%
2,CCc1cc(-c2nnn(CCC3COCCO3)c2CC)ccc1-c1cn(Cc2ccc3ccccc3c2)nn1 (configuration not stated),-3.79%
3,Cc1ccc(C(=O)O/N=C(\N)c2ccccn2)cc1Cl,-3.11%
4,Cc1ccc(CCNC(=O)CN2C(=O)CSc3ccc(S(=O)(=O)N4CCOCC4)cc32)cc1,0.18%
5,CN1CCN(/N=C/c2ccc(C#N)cc2)CC1,2.94%
6,C/C(COc1ccccc1)=N\NC(=O)c1nnn(-c2nonc2N)c1-c1ccc(C)cc1,1.15%
7,CC1(C)CC(=O)C(CC(=O)N2CCC(Cc3ccccc3)CC2)C(=O)C1,3.82%
8,C[C@@H]1CN([C@H](C)CO)C(=O)CCCn2nncc2CO[C@@H]1CN(C)S(=O)(=O)c1cccc(C#N)c1,2.66%
9,Cc1cc(C)nc(NC(=O)c2cccc([N+](=O)[O-])c2)c1,0.73%
10,COc1cccc(CSc2nc3nc(C)cc(C)n3n2)c1,1.86%
11,CCOC(=O)C(=Cc1ccccc1)C(=O)c1ccccc1,-1.17%
12,CC1CCCCC12NC(=O)N(CC(=O)N1CCN(c3ccccc3)CC1)C2=O (configuration not stated),1.67%
13,CCC1NC(=O)c2cccnc2-n2c1nc1ccc(C)cc1c2=O (configuration not stated),0.22%
14,COc1ccc(C(=O)Nc2cccc(NC(=O)c3ccc(OC)cc3OC)n2)c(OC)c1,-0.74%
15,COc1ccccc1N1CCN(/N=C/c2ccc(O)cc2O)CC1,5.15% (active)
16,COc1ccc(S(=O)(=O)N(C)C)cc1NC(=O)COC(=O)c1n[nH]c2ccccc12,-0.33%
17,O=C(OCc1ccccc1)N1CCC2CC1c1cc(N3CCN(S(=O)(=O)c4cc(Cl)cc(Cl)c4)CC3)ccc12 (configuration not stated),1.86%
18,O=S(=O)(c1ccc2c(c1)OCCO2)N1CCc2ccccc21,0.28%
19,COc1ccc(NC(=S)NCC2CCN(c3ccc(OC)cc3)C2)cc1 (configuration not stated),0.86%
20,CCCC(=O)N1c2ccccc2NC2=C(C(=O)CCC2)C1c1ccc(F)cc1 (configuration not stated),-0.04%
21,COC(=O)c1c(NC(=O)CSc2nncs2)sc2c1CCCCC2,-1.11%
22,COc1ccc2c(c1OC)C(=O)OC2Nc1nc(-c2ccccc2)cs1 (configuration not stated),0.66%
23,O=C(NCC(F)(F)F)c1ccc(S(=O)(=O)NCCc2ccc3c(c2)OCCO3)cc1,1.37%

row,SMILES,inhibition
1,CNC(=S)N1N=C(c2ccccc2)CC1c1ccc(Br)cc1 (configuration not stated),1.07%
2,C=CCSC(CC)(CC)C(N)=O,4.43% (active)
3,CC(=O)NC(Cc1c[nH]c2ccccc12)C(=O)NCCc1ccccc1 (configuration not stated),3.45%
4,O=C(c1cccc(F)c1)N1CCC(O)(c2cccnc2)CC1,1.7%
5,COc1ccc(C2Nc3ccccc3C(=O)N2c2ccc(Cl)cc2)cc1Cn1cc([N+](=O)[O-])cn1 (configuration not stated),4.6% (active)
6,CCC(=O)NC(=Nc1nc2ccccc2s1)NC(=O)CC,6.2% (active)
7,CC1(C)C2CCC1(C)C(OC(=O)c1ccc(O)cc1)C2 (configuration not stated),4.45% (active)
8,Cc1ccc(C=O)c([B-](F)(F)F)c1,-0.38%
9,Cc1cccc(OCCC(=O)Nc2ccccc2C(N)=O)c1,-0.79%
10,C[C@@H]1CN([C@@H](C)CO)C(=O)c2cc(NS(C)(=O)=O)ccc2O[C@@H](C)CCCCO[C@H]1CN(C)C(=O)Nc1ccc2c(c1)OCO2,0.65%
11,O=C1CCC(C(=O)OCC(=O)Nc2ccc(OC(F)F)cc2)=NN1,0.5%
12,CC1=C(C(=O)N2CCOCC2)CC(CC(=O)NCc2ccco2)C(=O)N1Cc1ccc(F)cc1 (configuration not stated),1.82%
13,CC(C)CC(=O)N/C(N)=N/c1nc2ccccc2s1,0.77%
14,CC1CN(C(=O)c2cccc(NS(=O)(=O)c3ccc(Br)cc3)c2)CC(C)O1 (configuration not stated),0.52%
15,COc1ccc(N)cc1NC(=O)CN1CCOCC1,1.8%
16,COc1ccccc1C(=O)Nc1ccc(NC(=O)c2ccco2)c(C)c1,-0.21%
17,COc1ccc(Cn2c(=O)cc(C)[nH]c2=S)cc1,4.43% (active)
18,O=C(c1cc(S(=O)(=O)N2CCOCC2)ccc1Cl)N1CCOCC1,0.61%
19,Cc1nnc(SCC(=O)NC(=O)NC2CCCC2)n1N,-0.17%
20,CC(=NNC(N)=O)C1CC2CCC1CC2 (configuration not stated),0.34%
21,CN1CCc2c(sc3c2c(NCc2ccco2)nc2nnnn23)C1,5.18% (active)

# — PubChem BioAssay AID504766 (The Scripps Research Institute Molecular Screening Center, 2011)
